Results filed as inconclusive are left out. A call without a number means that no potency is given here. Calls of active or inactive are those of the source. The call rests on the fitted dose curve; in most records, active means well fitted activation curve with a large enough effect; inconclusive means small, poorly fitted or top-dose-only effect; inactive means no such curve, though single readings can be large or run the other way.
Potency means the concentration at half of the fitted maximal effect.

The assay in a line: qHTS Assay for Identifying a Potential Treatment of Ataxia-Telangiectasia: Secondary assay (no NCS) hit validation.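 Further: phosphorylated KAP1 signal as a proxy for ATM-like kinase activity.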 Particulars: A-T patient fibroblasts, AlphaLISA, no DNA damage added, 90 min; series mostly up to 76.9 µM. Put shortly:
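hTERT-immortalized A-T patient fibroblasts (F2112), 500 cells/well, exposed to compounds at up to 76.7 uM final without NCS at 37C. KAP-1 phosphorylation measured by AlphaLISA after lysis and 6 h detection at 25C.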
On the technique in general: Quantitative high-throughput screening tests each substance at several concentrations.
Take `CCn1c2ccccc2c2c3ncc4cccn4c3ccc21`: the Potency was 36.8 µM (active).

As to `O=C(CCCC(=O)N1CCCC1)N1CCCC1`, the Potency result is “inactive”.

`CCCc1ccc(S(=O)(=O)Nc2ccc(C)c(NS(C)(=O)=O)c2)cc1`: the Potency entry is “inactive”.

Consider `CC(C)(CN1CCN(c2ccccc2)CC1)NS(=O)(=O)c1ccccc1`, for which the Potency result was “inactive”.

With `COC(=O)c1ccncc1C(=O)Nc1ccc(Oc2ncc(C(F)(F)F)cc2Cl)cc1`, the Potency result is “inactive”.

In the case of `Cc1[nH]c2c(C)cccc2c1CN1CCC(CO)(Cc2ccccc2)CC1`, the Potency was 1.84 µM (active).

On to `O=C(Nc1ccc([N+](=O)[O-])cc1)c1cc2ccccc2nc1Cl`, for which the Potency entry is “inactive”.

In the case of `CNC(=S)N(CCO)Cc1cc2cc3c(cc2[nH]c1=O)OCCO3`, the Potency entry is “inactive”.

Take `CCC[C@H]1CCCC/C=C\CCCC(=O)OCCN1C(=O)OC(C)(C)C`: the Potency entry is “inactive”.

Turning to `Cc1ccc(C(=O)c2c(C)oc3c2C(=O)C(=O)c2ccccc2-3)cc1`, the Potency result is “inactive”.

In the case of `CCn1c(=NC(=O)CN2C(=O)CCC2=O)sc2c(OC)ccc(OC)c21`, the Potency is 0.923 µM (active).

`O=c1c2cc(Br)ccc2nc(-c2ccccc2)n1O`: the Potency entry is “inactive”.

With `CC(C)NC(=O)c1ccc(COc2ccc(C(C)(C)C)cc2)o1`, the Potency result is “inactive”.

As for `Cc1ccc(C2(C)NC(=O)N(CC(=O)Nc3ccccc3N3CCCC3)C2=O)cc1` (centres undefined), the Potency result was “inactive”.

Consider `CC(C)CC(=O)Nc1c2c(nn1-c1cccc(Cl)c1)CS(=O)C2` (centres undefined), for which the Potency was 58.2 µM (active).

On to `C=CCSc1nc2ccccc2n1C(=O)/C=C/c1cc(OC)c(OC)c(OC)c1`, for which the Potency entry is “inactive”.

Turning to `CN1C[C@@H]2C(c3ccccc3)C3(c4ccccc4)CC2(C3)[C@H]1c1ccccc1` (some centres undefined), the Potency is 20.7 µM (active).

Regarding `S=c1[nH]nc(C2CCCCC2)n1/N=C/c1ccc(Br)cc1`, the Potency entry was “inactive”.

As to `O=C(CCC(=O)c1ccc(F)cc1)Nc1cccc(Br)c1`, the Potency result is “inactive”.

As to `CC(=O)/C(N=Nc1nc2c([nH]1)c(=O)n(C)c(=O)n2C)=C(\C)O`, the Potency result was “inactive”.

As for `CC(C)c1ccc(C(C(=O)NC2CCCCC2)N(C(=O)c2ccccn2)c2cccnc2)cc1` (centres undefined), the Potency entry is “inactive”.

For the molecule `COc1cccc(OC)c1C(=O)NC(=O)Nc1c(C)cccc1C`, the Potency entry was “inactive”.

Consider `COc1ccc(-c2cc(C(F)(F)F)c(C#N)c(SCC(=O)O)n2)cc1OC`, for which the Potency entry was “inactive”.

With `NC(=O)C1CCN(Cc2nc3cc(C(F)(F)F)ccc3c(=O)[nH]2)CC1`, the Potency entry is “inactive”.

For the molecule `COC(=O)Cn1ccc2cc(S(=O)(=O)N3CCCCC3)ccc21`, the Potency result was “inactive”.

`COc1ccc(-n2c(=S)[nH]c3ccccc3c2=S)cc1`: the Potency result is “inactive”.

`CCCCn1c2c(c(=N)c3ccccc31)CCC2`: the Potency entry is “inactive”.

Take `CCn1nc(C)c(CNC(=O)c2cc(COc3ccc(F)cc3Cl)on2)c1C`: the Potency entry was “inactive”.

Take `C=CCN1C(=O)/C(=C/C(=O)OC)S/C1=N\NC(=O)c1ccccc1`: the Potency result is “inactive”.

Take `CCN(CC)CCNC(=O)CCc1c(C)nc2c(c(C)nn2-c2ccc(C)cc2)c1C`: the Potency entry is “inactive”.

Regarding `CCC(C)N1C(=S)SC(C)(C)C1N(O)C(=O)NC1CCCCC1` (centres undefined), the Potency entry is “inactive”.

On to `CNC(=O)c1ccc(-c2cc3onc(-c4ccccc4)c3c(=O)n2C)cc1`, for which the Potency was 18.4 µM (active).

In the case of `CCNC(=S)N(CCc1c(C)[nH]c2ccccc12)Cc1cccnc1`, the Potency entry is “inactive”.

As for `OC1(CC#CCN2CCCCC2)c2ccccc2-c2ccccc21`, the Potency result was “inactive”.
